Results on 24 compounds are retold here after PubChem BioAssay (NCATS).

Common to all, as to assay: qHTS profiling for inhibitors of Plasmodium falciparum proliferation (AID 504749); note: nearly all actives have a fitted effect of over 60% in size
Details in all cases: P. falciparum in erythrocytes, SYBR Green DNA, 72 h; series mostly up to 28.7 µM

One experiment relates to PC15. A digest of the protocol:
(§1)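 Each compound contacts P. falciparum-infected red blood cells for 72 h at 37 C; lysis buffer (Tris, EDTA, saponin, Triton X, SYBR Green I) is added and fluorescence measured next morning; values normalized to controls.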

A further experiment relates to PC26. A digest of the protocol:
as §1

A further experiment has as its system PC49. A digest of the protocol:
as §1

The next experiment has as its system SC27B. A digest of the protocol:
as §1

In another experiment the test system is TAB109. In a few lines: as §1
The test system of a further experiment is TAB113. A digest of the protocol: as §1
The subject of a further experiment is TAB165. In a few lines: as §1
Another experiment has as its system W2. In a few lines:
as §1

Structures are written as SMILES. Inconclusive results are not listed. Active and inactive are the calls of the source. Calls come from the whole dose curve; as a rule, active = well fitted inhibition curve with a large enough effect; inconclusive = small, poorly fitted or top-dose-only effect; inactive = flat fitted curve, though single readings scatter.
Potency is the fitted concentration of half-maximal effect.

Consider `O=C(O)CCC/C=C\C[C@@H]1[C@@H](/C=C/[C@@H](O)COc2cccc(Cl)c2)[C@H](O)C[C@@H]1O`, for which the Potency result in the experiment with PC15, in the experiment on PC26, in the experiment with PC49, in the experiment on SC27B, with TAB109 and in the experiment on TAB113 was “inactive” throughout. For the same compound, the Potency entry with TAB165 and in the experiment on W2 was “inactive” each time.
For `CN(C)c1ccc(C(=C2C=CC(=[N+](C)C)C=C2)c2c(O)c(S(=O)(=O)[O-])cc3cc(S(=O)(=O)O)ccc23)cc1`, the Potency entry in the experiment with PC15, in the experiment with PC26, with PC49, in the experiment with SC27B, in the experiment with TAB109 and in the experiment on TAB113 was “inactive” each time. Also, the Potency result in the experiment on TAB165 and with W2 was “inactive” each time.
In the case of `CCCCCCCCCCCC(=O)OCC(O)CO` (configuration not stated), the Potency entry in the experiment on PC15, in the experiment on PC26, in the experiment with PC49, in the experiment with SC27B, in the experiment with TAB109 and in the experiment on TAB113 was “inactive” in each case. Further, the Potency entry with TAB165 and in the experiment on W2 was “inactive” each time.
As for `CC(/C=C/C=C(\C)C(=O)O[C@@H]1O[C@H](CO[C@@H]2O[C@H](CO)[C@@H](O)[C@H](O)[C@H]2O)[C@@H](O)[C@H](O)[C@H]1O)=C\C=C\C=C(C)\C=C\C=C(/C)C(=O)O[C@@H]1O[C@H](CO[C@@H]2O[C@H](CO)[C@@H](O)[C@H](O)[C@H]2O)[C@@H](O)[C@H](O)[C@H]1O`, the Potency result in the experiment with PC15, in the experiment on PC26, in the experiment with PC49, in the experiment with SC27B, in the experiment on TAB109 and with TAB113 was “inactive” in each case. In addition, the Potency entry in the experiment on TAB165 and with W2 was “inactive” throughout.
Turning to `O=c1[nH]c(=O)n([C@H]2C[C@H](O)[C@@H](CO)O2)cc1/C=C/Br`, the Potency entry in the experiment with PC15, in the experiment with PC26, in the experiment with PC49, in the experiment with SC27B, in the experiment on TAB109 and in the experiment on TAB113 was “inactive” each time. The Potency result in the experiment with TAB165 and in the experiment on W2 was “inactive” in each case.
`O=C(/C=C/c1cccc(F)c1)NC1CC1`: the Potency entry with PC15, in the experiment on PC26, in the experiment on PC49, in the experiment with SC27B, in the experiment on TAB109 and in the experiment with TAB113 was “inactive” throughout. Also, the Potency entry in the experiment on TAB165 and in the experiment on W2 was “inactive” in each case.
With `CC(C)(Oc1ccc(C2CCCc3ccccc32)cc1)C(=O)O` (configuration not stated), the Potency entry with PC15, in the experiment on PC26, with PC49, in the experiment on SC27B, with TAB109 and in the experiment on TAB113 was “inactive” in each case. Further, the Potency entry with TAB165 and with W2 was “inactive” in each case.
For the compound `CC(=O)N[C@@H]1C(O[C@H]2O[C@H](C(=O)O)C(O)[C@H](O)[C@H]2O)[C@H](O)[C@@H](CO)O[C@H]1O[C@@H]1C(C(=O)O)O[C@@H](O[C@H]2[C@H](O)[C@@H](CO)OC(O)[C@@H]2NC(C)=O)[C@H](O)[C@H]1O` (some centres not stated), the Potency result with PC15, in the experiment with PC26, in the experiment on PC49, in the experiment on SC27B, with TAB109 and with TAB113 was “inactive” each time. In addition, the Potency entry with TAB165 and in the experiment on W2 was “inactive” in each case.
As for `Nc1ncnc2c1ncn2[C@H]1CC[C@@H](CO)O1`, the Potency result in the experiment on PC15, in the experiment on PC26, in the experiment with PC49, in the experiment with SC27B, with TAB109 and in the experiment with TAB113 was “inactive” throughout. The Potency result in the experiment on TAB165 and with W2 was “inactive” throughout.
On to `O=C(O)[C@H]1CN(C/C=C/P(=O)(O)O)CCN1`, for which the Potency entry with PC15, in the experiment on PC26, in the experiment with PC49, in the experiment on SC27B, in the experiment with TAB109 and in the experiment with TAB113 was “inactive” throughout. Moreover, the Potency entry in the experiment on TAB165 and in the experiment with W2 was “inactive” in each case.
With `CC(CC=O)CCCC(C)(C)O` (configuration not stated), the Potency entry in the experiment on PC15, in the experiment on PC26, in the experiment with PC49, in the experiment on SC27B, in the experiment on TAB109 and in the experiment with TAB113 was “inactive” each time. Besides, the Potency entry with TAB165 and in the experiment on W2 was “inactive” in each case.
As for `NC(N)=O`, the Potency entry in the experiment on PC15, in the experiment on PC26, in the experiment with PC49, in the experiment on SC27B, with TAB109 and in the experiment with TAB113 was “inactive” each time. Moreover, the Potency entry with TAB165 and in the experiment with W2 was “inactive” each time.
With `FC(F)OC(Cl)C(F)(F)F` (configuration not stated), the Potency entry in the experiment with PC15, in the experiment on PC26, in the experiment on PC49, with SC27B, in the experiment with TAB109 and in the experiment on TAB113 was “inactive” each time. The Potency entry in the experiment with TAB165 and in the experiment with W2 was “inactive” in each case.
Regarding `C[Se]CC[C@H](N)C(=O)O`, the Potency result in the experiment on PC15, in the experiment on PC26, in the experiment on PC49, in the experiment with SC27B, with TAB109 and with TAB113 was “inactive” each time. For the same compound, the Potency entry in the experiment with TAB165 and with W2 was “inactive” in each case.
For `C=CCOc1ccc(CC(=O)O)cc1Cl`, the Potency entry with PC15, in the experiment with PC26, in the experiment on PC49, in the experiment with SC27B, in the experiment with TAB109 and with TAB113 was “inactive” throughout. For the same compound, the Potency result with TAB165 and with W2 was “inactive” each time.
Turning to `CC1=CCC2CC1C2(C)C` (configuration not stated), the Potency entry in the experiment with PC15, with PC26, in the experiment on PC49, with SC27B, with TAB109 and with TAB113 was “inactive” in each case. Further, the Potency entry in the experiment on TAB165 and in the experiment on W2 was “inactive” in each case.
`S=C1SCN(Cc2ccccc2)CN1Cc1ccccc1`: the Potency result in the experiment with PC15, in the experiment with PC26, with PC49, in the experiment on SC27B, in the experiment on TAB109 and in the experiment with TAB113 was “inactive” each time. For the same compound, the Potency result in the experiment on TAB165 and in the experiment with W2 was “inactive” each time.
For `CC1CC(OC(=O)C(O)c2ccccc2)CC(C)(C)C1` (configuration not stated), the Potency entry in the experiment on PC15, in the experiment on PC26, in the experiment on PC49, in the experiment with SC27B, with TAB109 and in the experiment on TAB113 was “inactive” throughout. Moreover, the Potency entry in the experiment with TAB165 and in the experiment with W2 was “inactive” each time.
Regarding `CCN(CC)CCCC(C)Nc1cc(/C=C/c2ccccc2Cl)nc2cc(Cl)ccc12` (configuration not stated), the Potency is 2000 nM (active) in the experiment on PC15; 5360 nM (active) in the experiment on PC26; 8910 nM (active) in the experiment on PC49; 2820 nM (active) with SC27B; 2510 nM (active) with TAB109; 1780 nM (active) in the experiment with TAB113. The results for the Potency in the experiment on TAB165 and in the experiment with W2 were 2240 nM (active) and 601 nM (active), respectively.
Turning to `CCc1ncnc2cc(OC)c(OC)cc12`, the Potency result in the experiment on PC15, in the experiment on PC26, in the experiment with PC49, in the experiment on SC27B, in the experiment on TAB109 and with TAB113 was “inactive” each time. In addition, the Potency result with TAB165 and in the experiment on W2 was “inactive” in each case.
As to `NCC[C@H](O)C(=O)N[C@@H]1C[C@H](N)[C@@H](O[C@H]2O[C@H](CN)[C@@H](O)[C@H](O)[C@H]2O)[C@H](O)[C@H]1O[C@H]1O[C@H](CO)[C@@H](O)[C@H](N)[C@H]1O`, the Potency entry with PC15, with PC26, in the experiment on PC49, in the experiment with SC27B, with TAB109 and in the experiment on TAB113 was “inactive” in each case. Also, the Potency result with TAB165 and with W2 was “inactive” throughout.
Take `COc1ccc(C(=O)c2ccc(C)cc2)c(O)c1`: the Potency result in the experiment on PC15, with PC26, in the experiment on PC49, in the experiment with SC27B, with TAB109 and in the experiment with TAB113 was “inactive” in each case. Also, the Potency result with TAB165 and in the experiment on W2 was “inactive” throughout.
With `CC(=O)[O][Al][O]C(C)=O`, the Potency entry in the experiment with PC15, with PC26, in the experiment with PC49, in the experiment with SC27B, in the experiment with TAB109 and in the experiment with TAB113 was “inactive” in each case. In addition, the Potency entry in the experiment with TAB165 and with W2 was “inactive” each time.
Take `COC1=C(OC)C(=O)C(C/C=C(\C)CC/C=C(\C)CC/C=C(\C)CC/C=C(\C)CC/C=C(\C)CC/C=C(\C)CC/C=C(\C)CC/C=C(\C)CC/C=C(\C)CCC=C(C)C)=C(C)C1=O`: the Potency entry with PC15, in the experiment on PC26, in the experiment on PC49, in the experiment on SC27B, in the experiment with TAB109 and in the experiment on TAB113 was “inactive” throughout. The Potency entry in the experiment on TAB165 and in the experiment with W2 was “inactive” throughout.
